Test results reported in PubChem BioAssay (EPA / NIEHS).
Inconclusive results are not listed. Some structures have more than one record in an assay (separate samples or runs), and their calls can disagree. Active and inactive are the calls of the source. The calls were made as follows, unless noted: active = hit-call score of the fitted dose curve at least 0.9, where 1 is the maximum; inconclusive = response in the unintended direction; inactive = score below 0.9.

Columns and labels:
[1] = biological target: Norway rat Vesicular Monoamine Transporter (VMAT2), neurotransmitter transporter, Slc18a2 (gene 25549) (UniProt Q01827); assay: NVS_TR_rVMAT2: NovaScreen (NVS) Transporter Assay for Norway rat Vesicular Monoamine Transporter (VMAT2), neurotransmitter transporter (AID 2283376);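 also: actives lower the bound radioligand signal below the DMSO level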
Norway rat Vesicular Monoamine Transporter (VMAT2), neurotransmitter transporter, Slc18a2 (gene 25549), sequence (Q01827 whole entry, looked up): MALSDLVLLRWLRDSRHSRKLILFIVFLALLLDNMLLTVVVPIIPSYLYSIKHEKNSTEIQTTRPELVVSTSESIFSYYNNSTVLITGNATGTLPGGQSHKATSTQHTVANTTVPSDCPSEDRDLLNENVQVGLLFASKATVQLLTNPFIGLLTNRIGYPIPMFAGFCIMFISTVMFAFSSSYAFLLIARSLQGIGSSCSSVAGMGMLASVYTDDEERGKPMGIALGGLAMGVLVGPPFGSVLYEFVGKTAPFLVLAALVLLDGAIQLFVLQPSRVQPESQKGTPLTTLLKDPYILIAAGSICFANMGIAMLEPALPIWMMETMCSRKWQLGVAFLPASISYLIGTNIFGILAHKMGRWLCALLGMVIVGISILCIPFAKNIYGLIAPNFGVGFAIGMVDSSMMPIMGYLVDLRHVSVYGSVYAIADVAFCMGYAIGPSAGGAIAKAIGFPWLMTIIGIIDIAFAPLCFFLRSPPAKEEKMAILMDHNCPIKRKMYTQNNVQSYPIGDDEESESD
Method in brief: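 Binding endpoint from rat forebrain tissue, cell-free; 1 h incubation; filtered radioligand counted; 25 uM duplicate primary then dose series; DMSO negative control.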

[2] = biological target: Estrogen receptor beta (Homo sapiens) (UniProt Q92731); assay: OT_ER_ERbERb_1440: Odyssey Thera (OT) 24-hour HEK293T Protein-Complementation Assay for Estrogen Receptor-beta/-beta Homodimer (AID 2283380);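 also: fluorescence gain from ER beta LBD homodimer complementation read by laser scanning cytometry; scored as signal increase over DMSO baseline for both agonists and antagonists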
Estrogen receptor beta (Homo sapiens), sequence (Q92731 whole entry, looked up, the tested form may be a part): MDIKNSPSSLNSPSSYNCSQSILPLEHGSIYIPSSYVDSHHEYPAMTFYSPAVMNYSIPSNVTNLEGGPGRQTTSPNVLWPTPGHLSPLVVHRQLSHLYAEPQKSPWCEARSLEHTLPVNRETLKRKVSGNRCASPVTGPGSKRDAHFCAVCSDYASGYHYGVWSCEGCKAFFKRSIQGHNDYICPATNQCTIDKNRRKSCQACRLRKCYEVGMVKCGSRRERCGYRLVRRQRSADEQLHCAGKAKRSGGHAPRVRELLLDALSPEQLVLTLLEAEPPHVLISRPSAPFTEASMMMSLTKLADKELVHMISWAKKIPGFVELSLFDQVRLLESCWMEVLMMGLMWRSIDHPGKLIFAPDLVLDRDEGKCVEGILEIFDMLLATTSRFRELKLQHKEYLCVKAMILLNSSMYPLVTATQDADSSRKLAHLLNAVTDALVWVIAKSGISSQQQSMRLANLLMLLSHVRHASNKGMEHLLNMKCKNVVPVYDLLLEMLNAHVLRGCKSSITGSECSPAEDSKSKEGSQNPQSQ
Method in brief: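 HEK293T cells stably expressing human ER-beta LBD (aa 310-547) PCA homodimer pair, dosed 24 h; formaldehyde-fixed, Draq5-stained. Readout: increase in nuclear (agonist) or nuclear plus cytoplasmic (antagonist) fluorescence intensity versus DMSO, gain-of-signal fitting.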

[3] = biological target: Bile acid receptor (Homo sapiens) (UniProt Q96RI1); assay: OT_FXR_FXRSRC1_1440: Odyssey Thera (OT) 24-hour HEK293T Protein-Complementation Assay for Farnesoid X receptor/SRC-1 Co-activator (AID 2283384)
Bile acid receptor (Homo sapiens), sequence (Q96RI1 whole entry, looked up, the tested form may be a part): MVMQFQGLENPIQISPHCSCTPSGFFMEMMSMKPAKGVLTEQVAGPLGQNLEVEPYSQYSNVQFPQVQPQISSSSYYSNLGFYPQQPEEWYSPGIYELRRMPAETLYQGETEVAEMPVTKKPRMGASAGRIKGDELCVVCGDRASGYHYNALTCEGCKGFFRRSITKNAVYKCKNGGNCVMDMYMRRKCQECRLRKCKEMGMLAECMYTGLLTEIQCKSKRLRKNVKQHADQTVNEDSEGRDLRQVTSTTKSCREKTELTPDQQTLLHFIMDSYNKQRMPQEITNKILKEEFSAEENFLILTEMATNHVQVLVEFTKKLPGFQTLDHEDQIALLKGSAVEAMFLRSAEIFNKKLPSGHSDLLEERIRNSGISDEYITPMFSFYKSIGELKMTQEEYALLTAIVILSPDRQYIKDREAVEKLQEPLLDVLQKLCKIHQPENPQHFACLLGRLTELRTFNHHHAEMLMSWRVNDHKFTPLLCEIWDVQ
Method in brief: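 Protein-fragment complementation: FXR and SRC-1 fused to reporter fragments that reassemble on interaction, read by fluorescence intensity. Human HEK293T cells measured 24 h post-dose; positive-direction fit versus DMSO.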

[4] = biological target: Peroxisome proliferator-activated receptor gamma (Homo sapiens) (UniProt P37231); assay: OT_PPARg_PPARgSRC1_0480: Odyssey Thera (OT) 8-hour Protein-Complementation Assay for Peroxisome Proliferator-activated Receptor Gamma / SRC-1 Co-activator (AID 2283387);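 also: nuclear to cytoplasmic split Venus YFP fluorescence ratio reporting PPARg SRC-1 interaction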
Peroxisome proliferator-activated receptor gamma (Homo sapiens), sequence (P37231 whole entry, looked up, the tested form may be a part): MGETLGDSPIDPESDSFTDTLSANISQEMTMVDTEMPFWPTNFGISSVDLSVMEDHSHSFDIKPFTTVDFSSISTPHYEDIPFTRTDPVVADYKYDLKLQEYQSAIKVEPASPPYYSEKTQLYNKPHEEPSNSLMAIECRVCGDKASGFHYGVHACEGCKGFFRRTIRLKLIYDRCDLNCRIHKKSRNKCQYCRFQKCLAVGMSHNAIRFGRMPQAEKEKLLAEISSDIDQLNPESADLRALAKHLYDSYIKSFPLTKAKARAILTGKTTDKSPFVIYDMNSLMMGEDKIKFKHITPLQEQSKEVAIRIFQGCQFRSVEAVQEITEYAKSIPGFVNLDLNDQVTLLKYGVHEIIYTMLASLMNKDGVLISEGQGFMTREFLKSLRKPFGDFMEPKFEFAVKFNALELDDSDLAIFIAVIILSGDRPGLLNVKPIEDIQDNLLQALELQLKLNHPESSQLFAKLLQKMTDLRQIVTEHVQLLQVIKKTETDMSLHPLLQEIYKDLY
Method in brief: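 Split-YFP (IFP1/IFP2) PPARg/SRC-1 reporter, HEK293T, 37 °C, 5% CO2; 8 h compound; formaldehyde fix + Draq5; high-content imaging, N/C ratio, ≥350 cells/image, positive direction vs DMSO.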

[5] = biological target: Peroxisome proliferator-activated receptor gamma (Homo sapiens) (UniProt P37231); assay: OT_PPARg_PPARgSRC1_1440: Odyssey Thera (OT) 24-hour Protein-Complementation Assay for Peroxisome Proliferator-activated Receptor Gamma/ SRC-1 Co-activator (AID 2283388);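 also: nuclear to cytoplasmic ratio of reconstituted Venus YFP fluorescence in fixed imaged cells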
Method in brief: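 Readout: nuclear-to-cytoplasmic 488 nm fluorescence ratio, ≥350 cells per image, 8 images per well, after 24 h compound exposure of HEK293T expressing PPARg/SRC-1 split-YFP fusions. Activity fitted in positive direction against DMSO.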

[6] = CEETOX_H295R_OHPREG: CeeTox H295R High-throughput Steroidogenesis Assay for OH-Pregnenolone (OHPREG) (AID 2283434; active = hit-call score of the fitted dose curve at least 0.9, where 1 is the maximum; inactive = score below 0.9); details: actives raise or lower the signal
Method in brief: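 Readout: HPLC-MS/MS of 17alpha-hydroxypregnenolone in medium after 48 h chemical exposure of H295R cells pretreated with forskolin. Values fitted bidirectionally relative to DMSO; chemicals reducing viability to 20–70% were retested after 10-fold dilution.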

[7] = CEETOX_H295R_OHPROG: CeeTox H295R High-throughput Steroidogenesis Assay for OH-Progesterone (OHPROG) (AID 2283435; active = hit-call score of the fitted dose curve at least 0.9, where 1 is the maximum; inactive = score below 0.9;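 as to AC50: 17alpha-hydroxyprogesterone secreted into medium measured by HPLC-MS/MS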); details: actives raise or lower the signal
Method in brief: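 Medium steroid levels read by LC-MS/MS after 48 h chemical treatment (0.1% DMSO) of human adrenal H295R cells that had been forskolin-primed (10 uM, 48 h). Gain or loss fitted against DMSO; MTT cytotoxicity checked per well.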

[8] = CEETOX_H295R_CORTIC: CeeTox H295R High-throughput Steroidogenesis Assay for Corticosterone (CORTIC) (AID 2283437; active = hit-call score of the fitted dose curve at least 0.9, where 1 is the maximum; inactive = score below 0.9;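 also: corticosterone secreted into medium quantified by mass spectrometry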); details: actives raise or lower the signal
Method in brief: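 Steps: seed H295R, adhere overnight; 10 uM forskolin 48 h; replace with chemical (0.1% DMSO) 48 h; extract medium with MTBE; quantify corticosterone by HPLC-MS/MS; score bidirectionally vs DMSO.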

[9] = CEETOX_H295R_CORTISOL: CeeTox H295R High-throughput Steroidogenesis Assay for Cortisol (AID 2283438; active = hit-call score of the fitted dose curve at least 0.9, where 1 is the maximum; inactive = score below 0.9); details: actives raise or lower the signal
Method in brief: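 Cortisol measured by HPLC-MS/MS after MTBE extraction of medium from H295R cells exposed 48 h to chemical (0.1% DMSO), following 48 h prestimulation with 10 uM forskolin. Viability assessed by MTT in the same wells.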

[10] = CEETOX_H295R_DOC: CeeTox H295R High-throughput Steroidogenesis Assay for DOC (AID 2283439; active = hit-call score of the fitted dose curve at least 0.9, where 1 is the maximum; inactive = score below 0.9); details: actives raise or lower the signal
Method in brief: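 11-Deoxycorticosterone quantified in medium by MTBE extraction and HPLC-MS/MS after 48 h chemical exposure (0.1% DMSO) of forskolin-primed (10 uM, 48 h) H295R cells. Same-well MTT viability; data fitted bidirectionally against DMSO.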

[11] = CEETOX_H295R_PROG: CeeTox H295R High-throughput Steroidogenesis Assay for Progesterone (PROG) (AID 2283442; active = hit-call score of the fitted dose curve at least 0.9, where 1 is the maximum; inactive = score below 0.9;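 as to AC50: human H295R adrenal cells primed with 10 µM forskolin before dosing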); details: actives raise or lower the signal
Method in brief: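 Progesterone read-out: HPLC-MS/MS on MTBE extracts of conditioned medium after 48 h chemical exposure of forskolin-primed (10 uM, 48 h) H295R cells. Gain or loss of signal was fitted relative to DMSO baseline.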

[12] = biological target: Agonist Androgen Response Element (ARE), AR (gene 367) (UniProt P10275); assay: OT_AR_ARELUC_AG_1440: Odyssey Thera (OT) 24-hour CHO-K1 Luciferase Assay for Agonist Androgen Response Element (ARE) (AID 2283379)
Agonist Androgen Response Element (ARE), AR (gene 367), sequence (P10275 whole entry, looked up): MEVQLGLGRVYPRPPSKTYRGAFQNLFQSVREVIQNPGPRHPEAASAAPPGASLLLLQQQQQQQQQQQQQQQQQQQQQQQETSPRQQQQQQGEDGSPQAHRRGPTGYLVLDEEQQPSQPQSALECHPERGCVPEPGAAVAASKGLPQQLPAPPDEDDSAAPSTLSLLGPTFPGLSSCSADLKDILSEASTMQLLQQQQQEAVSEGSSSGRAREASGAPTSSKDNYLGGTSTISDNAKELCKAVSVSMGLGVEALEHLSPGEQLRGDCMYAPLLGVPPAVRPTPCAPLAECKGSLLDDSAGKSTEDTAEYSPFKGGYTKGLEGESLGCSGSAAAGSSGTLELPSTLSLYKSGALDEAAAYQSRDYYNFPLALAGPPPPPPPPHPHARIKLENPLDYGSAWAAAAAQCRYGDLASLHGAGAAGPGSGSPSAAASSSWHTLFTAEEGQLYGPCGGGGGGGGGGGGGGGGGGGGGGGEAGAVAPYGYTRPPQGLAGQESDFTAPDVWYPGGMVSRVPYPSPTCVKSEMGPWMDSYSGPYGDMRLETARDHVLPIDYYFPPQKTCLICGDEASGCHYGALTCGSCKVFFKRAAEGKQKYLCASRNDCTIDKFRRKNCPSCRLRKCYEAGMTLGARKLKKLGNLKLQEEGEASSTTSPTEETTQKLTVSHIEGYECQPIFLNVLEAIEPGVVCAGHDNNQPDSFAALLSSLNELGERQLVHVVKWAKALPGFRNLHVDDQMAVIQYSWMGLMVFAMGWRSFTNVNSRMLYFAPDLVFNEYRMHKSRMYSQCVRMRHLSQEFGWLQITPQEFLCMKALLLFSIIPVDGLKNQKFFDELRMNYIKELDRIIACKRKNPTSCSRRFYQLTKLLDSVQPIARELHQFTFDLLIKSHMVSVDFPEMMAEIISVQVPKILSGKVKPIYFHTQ
Method in brief: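 Luminescence increase above DMSO, read after a 24 h compound treatment of CHO-K1 cells expressing an androgen response element luciferase reporter, gives the single primary endpoint; concentration-response fitting used the positive direction.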

[13] = biological target: Bile acid receptor (Homo sapiens) (UniProt Q96RI1); assay: OT_FXR_FXRSRC1_0480: Odyssey Thera (OT) 8-hour HEK293T Protein-Complementation Assay for Farnesoid X receptor/SRC-1 Co-activator (AID 2283383)
Method in brief: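 Binding of FXR to coactivator SRC-1 was read as fluorescence from a reconstituted split reporter in HEK293T cells, 8 h after chemical addition. Only increases in signal versus DMSO were fit.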

[14] = biological target: Retinoic acid receptor RXR-alpha (Homo sapiens) (UniProt P19793); assay: OT_NURR1_NURR1RXRa_1440: Odyssey Thera (OT) 24-hour HEK293T Protein Complementation Assay for Nurr1/retinoid X receptor (RXR) (AID 2283386)
Retinoic acid receptor RXR-alpha (Homo sapiens), sequence (P19793 whole entry, looked up, the tested form may be a part): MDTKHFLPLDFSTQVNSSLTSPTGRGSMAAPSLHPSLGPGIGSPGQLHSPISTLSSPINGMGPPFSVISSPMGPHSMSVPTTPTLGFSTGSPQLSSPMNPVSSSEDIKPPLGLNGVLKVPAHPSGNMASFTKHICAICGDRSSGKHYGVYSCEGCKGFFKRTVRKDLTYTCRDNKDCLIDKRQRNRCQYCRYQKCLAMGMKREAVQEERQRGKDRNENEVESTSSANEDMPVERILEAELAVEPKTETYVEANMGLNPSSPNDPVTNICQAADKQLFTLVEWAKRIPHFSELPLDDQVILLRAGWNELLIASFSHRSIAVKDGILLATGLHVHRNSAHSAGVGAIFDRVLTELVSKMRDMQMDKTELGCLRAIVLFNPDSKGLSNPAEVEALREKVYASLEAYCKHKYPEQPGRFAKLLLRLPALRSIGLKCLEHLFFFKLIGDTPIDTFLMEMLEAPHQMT
Method in brief: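 Gain in fluorescence, fitted relative to DMSO, reflects Nurr1–RXRα association in HEK293T cells after 24 h dosing. Bait and prey are each linked to a reporter-protein fragment that reassembles on interaction.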

[15] = biological target: Retinoic acid receptor RXR-alpha (Homo sapiens) (UniProt P19793); assay: OT_NURR1_NURR1RXRa_0480: Odyssey Thera (OT) 8-hour HEK293T Protein Complementation Assay for Nurr1/retinoid X receptor (RXR) (AID 2283385)
Method in brief: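 Interaction of Nurr1 with RXRα read as reconstituted reporter fluorescence in a HEK293T fragment-complementation system, 8 h post-treatment; increase over DMSO baseline analysed.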

[16] = biological target: Estrogen receptor (Homo sapiens) (UniProt P03372); assay: OT_ERa_GFPERaERE_0120: Odyssey Thera (OT) 2-hour HeLa Transcription Induction Assay for Estrogen Receptor (AID 2283382)
Estrogen receptor (Homo sapiens), sequence (P03372 whole entry, looked up): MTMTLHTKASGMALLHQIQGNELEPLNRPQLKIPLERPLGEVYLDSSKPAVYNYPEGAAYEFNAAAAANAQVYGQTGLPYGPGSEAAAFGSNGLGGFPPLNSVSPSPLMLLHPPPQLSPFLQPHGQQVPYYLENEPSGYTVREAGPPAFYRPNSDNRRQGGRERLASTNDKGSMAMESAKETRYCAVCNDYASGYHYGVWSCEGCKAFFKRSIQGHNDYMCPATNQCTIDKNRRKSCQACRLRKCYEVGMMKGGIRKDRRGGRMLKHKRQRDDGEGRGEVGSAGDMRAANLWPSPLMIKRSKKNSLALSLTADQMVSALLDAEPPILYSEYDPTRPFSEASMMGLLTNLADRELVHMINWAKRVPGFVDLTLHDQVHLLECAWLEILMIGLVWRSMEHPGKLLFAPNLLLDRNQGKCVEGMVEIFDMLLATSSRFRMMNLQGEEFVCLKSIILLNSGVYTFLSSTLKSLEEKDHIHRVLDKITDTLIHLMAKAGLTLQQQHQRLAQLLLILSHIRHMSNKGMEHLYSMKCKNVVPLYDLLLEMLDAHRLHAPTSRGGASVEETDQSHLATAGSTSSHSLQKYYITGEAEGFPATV
Method in brief: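 Fluorescence-microscopy images of the GFP-ERα/ERE reporter, scored by high-content image algorithms, give the readout. HeLa exposure lasted 2 h, and only signal increase over DMSO was fitted.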

[17] = CEETOX_H295R_ESTRADIOL: CeeTox H295R High-throughput Steroidogenesis Assay for Estradiol (AID 2283440; active = hit-call score of the fitted dose curve at least 0.9, where 1 is the maximum; inactive = score below 0.9;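 also: estradiol secreted into medium quantified by LC-MS/MS after dansyl derivatisation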); details: actives raise or lower the signal
Method in brief: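 H295R, 48 h forskolin (10 uM) prestim → 48 h compound, 0.1% DMSO final. Estradiol in medium: MTBE extraction, dansyl chloride derivatization, LC-MS/MS. Fit bidirectional vs DMSO baseline; MTT viability in same wells.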

[18] = CEETOX_H295R_ESTRONE: CeeTox H295R High-throughput Steroidogenesis Assay for Estrone (AID 2283441; active = hit-call score of the fitted dose curve at least 0.9, where 1 is the maximum; inactive = score below 0.9;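 also: human adrenal H295R cells prestimulated with forskolin for two days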); details: actives raise or lower the signal
Method in brief: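 Estrone secreted into medium quantified by LC-MS/MS after dansyl chloride derivatization, following 48 h chemical exposure (0.1% DMSO final) of forskolin-prestimulated (10 uM, 48 h) H295R cells; gain or loss fitted against DMSO; MTT viability in same wells.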

[19] = biological target: human Norepinephrine Transporter (NET), SLC6A2 (gene 6530) (UniProt P23975); assay: NVS_TR_hNET: NovaScreen (NVS) Transporter Assay for human Norepinephrine Transporter (NET) (AID 2283377);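 also: cell-free membrane protein extracted from CHO cells expressing human NET; displacement of radioligand from human NET seen as loss of scintillation signal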
human Norepinephrine Transporter (NET), SLC6A2 (gene 6530), sequence (P23975 whole entry, looked up): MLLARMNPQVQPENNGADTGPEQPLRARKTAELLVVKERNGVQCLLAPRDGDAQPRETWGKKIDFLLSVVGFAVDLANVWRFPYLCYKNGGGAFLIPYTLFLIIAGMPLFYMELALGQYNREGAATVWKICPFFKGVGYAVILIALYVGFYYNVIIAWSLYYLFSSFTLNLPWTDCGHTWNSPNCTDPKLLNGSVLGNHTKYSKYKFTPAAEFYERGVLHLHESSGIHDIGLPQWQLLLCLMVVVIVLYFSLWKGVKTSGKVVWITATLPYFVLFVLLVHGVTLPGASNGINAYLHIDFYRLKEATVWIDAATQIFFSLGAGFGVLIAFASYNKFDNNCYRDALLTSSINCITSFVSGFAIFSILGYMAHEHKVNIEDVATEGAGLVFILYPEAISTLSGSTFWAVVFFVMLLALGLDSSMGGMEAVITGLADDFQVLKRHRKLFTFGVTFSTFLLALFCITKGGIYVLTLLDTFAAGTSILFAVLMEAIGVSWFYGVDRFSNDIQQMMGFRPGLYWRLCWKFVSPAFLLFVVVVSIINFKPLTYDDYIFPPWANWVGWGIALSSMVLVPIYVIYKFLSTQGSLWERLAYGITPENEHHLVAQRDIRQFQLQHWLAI
Method in brief: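 In this cell-free binding screen, chemicals at 25 uM (duplicate) compete with a radioligand for CHO-derived human NET over 1 hour, with filter-based radiodetection.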

[20] = CEETOX_H295R_ANDR: CeeTox H295R High-throughput Steroidogenesis Assay for Androstenedione (ANDR) (AID 2283436; active = hit-call score of the fitted dose curve at least 0.9, where 1 is the maximum; inactive = score below 0.9;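 also: human H295R adrenal cells exposed for 48 h with androstenedione measured in medium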); details: actives raise or lower the signal
Method in brief: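 Steroidogenesis in H295R adrenal cells after 48 h dosing; androstenedione quantified by LC-MS/MS, with DMSO as negative control and baseline for bidirectional curve fitting.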

Measured: AC50

CCCOCC(=Nc1ccc(Cl)cc1C(F)(F)F)n1ccnc1
inactive: [1] | [2] | [4] | [5] | [8]
active: [3] 11.2 µM | [6] 0.377 µM | [7] 0.147 µM | [9] 0.105 µM | [10] 0.165 µM | [11] 0.336 µM

O=c1ccc(=O)[nH][nH]1
inactive: [12] | [13] | [14] | [4]

CCCOc1nn(C(=O)NS(=O)(=O)c2ccccc2C(=O)OC)c(=O)n1C
inactive: [12] | [15] | [14] | [4]

CSc1nnc(C(C)(C)C)c(=O)n1N
inactive: [2] | [13] | [3] | [15] | [14] | [6] | [7] | [8] | [9] | [10] | [11]

CCC(CC)Nc1c([N+](=O)[O-])cc(C)c(C)c1[N+](=O)[O-]
active: [2] 13.5 µM | [13] 43.3 µM | [3] 71.7 µM | [14] 82.1 µM
inactive: [14] | [4] | [5]

Cc1ccn2nc(S(=O)(=O)Nc3c(F)cccc3F)nc2n1
inactive: [2] | [13] | [3] | [14] | [4] | [5]

CCOC(=O)CC(SP(=O)(OC)OC)C(=O)OCC (stereo not drawn)
inactive: [2] | [13] | [3] | [15] | [14] | [4] | [5]

CSc1nc(NC(C)C)nc(NC(C)C)n1
inactive: [1] | [2] | [16] | [14] | [4] | [5] | [6] | [7] | [17] | [11]
active: [18] 2.54 µM

CC[C@H](C)[C@H]1O[C@]2(C=C[C@@H]1C)C[C@@H]1C[C@@H](C/C=C(\C)[C@@H](O[C@H]3C[C@H](OC)[C@@H](O[C@H]4C[C@H](OC)[C@@H](NC)[C@H](C)O4)[C@H](C)O3)[C@@H](C)/C=C/C=C3\CO[C@@H]4[C@H](O)C(C)=C[C@@H](C(=O)O1)[C@]34O)O2
inactive: [16] | [14] | [4]
active: [1] 4.68 µM | [19] 5.29 µM

CCOP(=O)(OCC)Oc1cc(C)nc(C(C)C)n1
inactive: [2] | [13] | [3] | [14] | [4]

CCC(=O)Nc1ccc(Cl)c(Cl)c1
active: [1] 23.3 µM | [19] 4.14 µM | [7] 3.97 µM | [20] 3.89 µM
inactive: [12] | [14] | [4] | [5] | [6]

CCc1cccc(CC)c1N(COC)C(=O)CCl
active: [14] 0.714 µM
inactive: [2] | [16] | [13] | [3] | [15] | [4]

C[N+]1(C)CCCCC1
inactive: [12] | [2] | [14] | [4] | [5]

CCCCOC(=O)[C@@H](C)Oc1ccc(Oc2ccc(C#N)cc2F)cc1
inactive: [2] | [16] | [14] | [4]

CCCCOC(=O)c1ccccc1C(=O)O
inactive: [12] | [2] | [13] | [3] | [14] | [4] | [5]

Cc1nn(-c2cc(NS(C)(=O)=O)c(Cl)cc2Cl)c(=O)n1C(F)F
inactive: [12] | [2] | [14] | [4]

CCCCSP(=O)(SCCCC)SCCCC
inactive: [2] | [3] | [14] | [4]
active: [13] 36.9 µM

Nc1c(Cl)cc([N+](=O)[O-])cc1Cl
inactive: [12] | [2] | [16] | [13] | [15] | [14] | [4] | [5]

CC1(C(=O)Nc2ccc(O)c(Cl)c2Cl)CCCCC1
active: [2] 20.6 µM | [6] 7.52 µM | [7] 9.28 µM | [11] 7.63 µM
inactive: [13] | [3] | [14] | [4]
